A selection: hits, their analogues and other compounds. The true share with any hit is near 4%.
CF NFkB inh: inhibitors of cystic fibrosis induced NF-kB | inhibition, % at 5 µM | AID 588850 | KKLEB NF-kB-GFP reporter, PAF-induced, GFP fluorescence overnight | 0.86% of 360,000 active;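 active means at least 50% inhibition at 5 µM, scaled per plate between neutral and stimulator controls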;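 further: PAF is a Pseudomonas aeruginosa culture filtrate used as stimulus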
Peg3 promoter: reduces Peg3 promoter-driven luciferase expression in HeLa; inhibition, % at 20 µM; 1.7% of 360,000 active; HeLa PEG-Prom luciferase reporter, luminescence, overnight;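 active means inhibition of at least 50% at 20 µM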
TROY signal inh: TROY signaling inhibition; Q293 LMP1-TROYcd NF-kB luciferase reporter, 4 h; inhibition, % at 10 µM; 0.98% of 360,000 active;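 active means compounds whose plate-normalised and pattern-corrected inhibition of the luciferase reporter signal at the single screening dose is 50% or more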
KKLEB tox: counter-screen for CF NF-kB inhibitors: cytotoxicity. KKLEB CF airway cells viability, ATPlite luminescence, overnight; active compounds read low; cells stimulated with P. aeruginosa culture filtrate. AID 602141. activity change (cytotoxicity), % at 5 µM. 0.36% of 360,000 active;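 active means corrected activity change at or below -50% at 5 µM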
HIF-2a block: inhibitors of HIF-2a | 786-0 RCC cells HIF-2a reporter, luciferase luminescence, overnight | inhibition, % at 18.8 µM | 0.72% of 360,000 active;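 active means inhibition of the luminescence signal of 40% or more relative to plate controls, in a single-dose primary screen at 18.75 µM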
TWEAK Fn14 block: inhibitors of TWEAK-Fn14 interaction signaling. 2% of 360,000 active. inhibition, % at 10 µM. TWEAK-stimulated Fn14 reporter cells, luciferase luminescence, 8 h; in the data active means inhibition above about 50%
Numbers stand for hits; . = inactive.

SMILES	CF NFkB inh	Peg3 promoter	TROY signal inh	KKLEB tox	HIF-2a block	TWEAK Fn14 block
COCCN(C(=O)c1ccc2ccccc2c1)c1c(N)n(Cc2ccccc2)c(=O)[nH]c1=O	.	.	.	.	.	.
N#C/C(=C(/O)COC(=O)CCC1CCCCC1)c1nc2ccccc2[nH]1	.	.	.	.	.	89
CCCCn1c(NC(=O)c2ccco2)c(S(=O)(=O)c2ccc(C)cc2)c2nc3ccccc3nc21	.	.	66	.	.	72
O=C(CSc1nc2ccccc2c(=O)n1Cc1ccco1)c1ccc(F)cc1	.	.	64.4	.	.	57.7
CCCn1c(-c2ccc[nH]c2=O)nc2ccccc21	.	.	.	.	.	.
CC1Oc2ccccc2C=C1/C=N/Nc1ccc(C(=O)O)cc1 (stereo not given)	.	.	.	.	.	61.0
CC(=O)C(C(C)=O)c1c(Cl)c(O)c(O)c2c(C(=O)c3ccccc3)coc12	.	.	.	.	.	76
N#Cc1cnn2c1nc(N1CCCCC1)c1ccccc12	.	51.4	.	.	.	.
Cc1ccc(NC2=C/C(=N/S(=O)(=O)c3cccs3)c3ccccc3C2=O)cc1C	.	.	.	.	.	.
CC(C)(C)C(=O)N1CCN(c2ccnc3cc(Cl)ccc23)CC1	.	.	.	.	.	.
O=S(=O)(Cc1cc(Cl)nc(-c2ccncc2)n1)c1ccccc1	.	.	51	.	.	.
COc1ccc(NC(=O)CSc2cc(C)nc3c(-c4ccccc4)cnn23)cc1	.	.	55.8	.	.	.
O=C(Nc1nc2c(Br)cc(Br)cc2c(=O)s1)c1ccco1	.	.	.	.	.	62
COc1cc(/C=N/NC(=O)c2ccc(CN3c4cccc5cccc(c45)S3(=O)=O)cc2)cc(OC)c1O	69.1	56.8	.	-79.9	.	.
CNC(=O)c1ccsc1NC(=O)c1sc2ccccc2c1Cl	.	.	.	.	.	.
CC(C)(O)CNC(=O)Nc1ccc(Cl)c(Cl)c1	.	.	.	.	.	.
O=C(O)/C=C/C(=O)N1CCN(c2ccccc2F)CC1	.	.	75	.	.	.
CC(=O)OCC(=O)[C@@]1(O)[C@H](C)C[C@H]2[C@@H]3CCC4=CC(=O)C=C[C@]4(C)[C@@]3(F)[C@@H](O)C[C@@]21C	69	.	.	.	.	.
CC1CN(C(=O)N2CCOCC2)CCN1C(=O)N1CCOCC1 (stereo not given)	.	.	.	.	.	.
CCOC(=O)c1ccc(NC(=O)c2nc[nH]c2C(=O)NCC(=O)OC(C)(C)C)cc1	.	.	.	.	.	.
Cc1ccnc(NC(=O)CCC(=O)N(CC(=O)NCc2ccccc2)c2ccc3c(c2)OCO3)c1	.	.	.	.	.	.
COc1ccc(OC)c(C(=O)c2ccc(C(=O)Nc3ccc4ccccc4c3)cc2)c1	.	.	.	.	.	.
O=C(CCNS(=O)(=O)c1ccc(Br)cc1)Nc1cccc(F)c1	.	.	.	.	.	99
COc1ccccc1C(c1nnnn1CCc1ccccc1)N1CCN(c2ccccc2)CC1 (stereo not given)	.	.	.	.	.	.
O=C(CNC(=O)c1ccc(Br)cc1)c1ccccc1	.	.	.	.	.	.
O=C(Cn1ncc(N2CCCC2)c(Cl)c1=O)c1ccc(Cl)cc1	.	.	.	.	.	.
COc1ccc(CNC(=O)c2ccc3ccccc3n2)cc1OC	.	.	.	.	.	54
Cc1cc(=O)oc2ccc(OC(=O)c3cccc(S(=O)(=O)N4CCOCC4)c3)cc12	.	.	.	.	.	101

Assay outcomes: PubChem, Sanford-Burnham Center for Chemical Genomics
